High-throughput results (PubChem BioAssay)
Giardia FBPA inh = inhibitors of Giardia lamblia fructose-1,6-bisphosphate aldolase; A8B2U2; purified Giardia FBPA; Potency, µM (titrated, usually from 59.6 µM), for the others: top-dose activity, negative = inhibition, hits mostly inhibitors; 0.71% of 290,000 active; AID 2451; active = well fitted inhibition curve with a large enough effect; inconclusive = small, poorly fitted or top-dose-only effect, or effect the other way; note: nearly all actives have a fitted effect of over 55% in size
Target sequence (A8B2U2 whole entry, looked up): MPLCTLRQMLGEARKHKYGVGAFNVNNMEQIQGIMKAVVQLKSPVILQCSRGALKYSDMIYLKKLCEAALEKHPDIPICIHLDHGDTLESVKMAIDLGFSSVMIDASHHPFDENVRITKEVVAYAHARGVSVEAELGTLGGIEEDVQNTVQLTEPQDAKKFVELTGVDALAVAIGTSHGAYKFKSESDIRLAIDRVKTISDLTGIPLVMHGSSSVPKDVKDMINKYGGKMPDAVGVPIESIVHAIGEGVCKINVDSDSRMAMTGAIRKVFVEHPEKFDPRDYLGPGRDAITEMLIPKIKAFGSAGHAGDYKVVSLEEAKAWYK
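40 nM FBPA preincubated 10 min at RT with compound (up to 57.5 uM final), then substrate plus GAPDH/TPI/NAD/arsenate coupling and diaphorase/resazurin added. Fluorescence read after 20 min at RT, 525/598 nm.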
Vaccinia Venus = vaccinia inhibition (Venus reporter) | Vaccinia virus Venus reporter expression, fluorescence | Potency, µM (series often up to 36.5 µM), for inactives: at the highest dose activity change, negative = inhibition, usual class: inhibitors | 0.46% of 330,000 active | AID 720580; calls by dose curve; tested in A549 cells; note: nearly all actives have a fitted effect of over 30% in size
FMDV inh = antivirals against foot and mouth disease virus; 1.2% of 410,000 active; FMDV antiviral cell-based qHTS; AID 1159524; Potency, µM (doses to about 57.9 µM), for inactives: top-dose activity change, negative = inhibition, actives largely listed as inhibitors; calls by dose curve; tested in HEK293T cells; note: read-out not given here; nearly all actives have a fitted effect of over 45% in size
Vaccinia mCherry = inhibitors of vaccinia virus infection (mCherry reporter signal). Potency, µM (titrated, usually from 36.5 µM), without a hit: at the top dose activity change, negative = inhibition, usual class: inhibitors. Vaccinia virus mCherry reporter infection, fluorescence. 0.63% of 310,000 active; calls by dose curve; tested in A549 cells; note: nearly all actives have a fitted effect of over 35% in size
* hit, by the source's call; i = inactive; u = inconclusive; x = not tested or not shown; [ ] = remark or other dose. This is a sample that favours compounds with a hit; in the whole collection about 2.2% have one here. % is set by controls: 0 for no effect and ±100 for the full control effect; potency is the fitted concentration of half-maximal effect.

SMILES	Giardia FBPA inh	Vaccinia Venus	FMDV inh	Vaccinia mCherry
COC(=O)C1CCCCN1Cc1ccc2c(c1)CN(C1CCSCC1)CCO2 (stereo not drawn)	x	-6.0%	-4.9%	-5.7%
O=C(Nc1cccc(S(=O)(=O)N2CCCCC2)c1)c1ccc(S(=O)(=O)C(F)F)cc1	-9.1%	-27.6%	28.2µM*	-22.0%
CC(=O)c1ccc(C(=O)NCc2nc(-c3ccccc3NC(=O)c3cc(C)oc3C)oc2C)cc1	x	-1.0%	10.0%	-11.4%
COC(=O)[C@H](C(C)C)N(Cc1ccccc1)S(=O)(=O)CCN1CCN(c2ccccc2)CC1	x	u	u	-24.8%
COc1ccc(NC(=S)N(CCC(C)C)C2CCN(C(C)C)CC2)cc1Cl	u	-22.2%	-23.3%	-20.7%
CC(=O)/C(=N\Nc1ccccc1)Sc1nnc(-c2ccccc2)n1-c1ccccc1	u	-2.2%	1.3%	-12.6%
CC(=O)/C(N=Nc1ccc2c(c1)OCCO2)=C(\C)O	-2.4%	x	1.26µM*	x
COc1ccc2cc3cc(C(=O)NC4CC4)sc3nc2c1	13.2%	x	15.8µM*	x
CC1CC(C)C(=NNC(N)=O)C(C(O)CC2CCC(=O)NC2=O)C1 (stereo not drawn)	x	7.94µM*	-11.4%	u
CCOc1ccc(C(C)=O)cc1CSC(=N)N	-1.7%	-3.4%	-13.3%	-3.0%
NC(=O)COc1ccccc1C(=O)Nc1ccccc1	x	-7.8%	x	-5.9%
Cn1nnnc1Sc1ncnc2scc(-c3ccc(C(F)(F)F)cc3)c12	x	x	11.2µM*	x
CN(c1ccccc1)c1nc(C#N)nc(N2CCOCC2)n1	x	-28.4%	x	-14.6%
CC1=C(C)C(=O)N(c2ccccn2)C1=O	-9.0%	-20.5%	-12.6%	x
CCC[C@H]1COCCS(=O)(=O)N1Cc1cccc(F)c1	x	-18.4%	x	-5.9%
COc1cc(CNCCN2CCOCC2)ccc1OCc1ccc(Cl)cc1	-11.5%	-13.6%	-11.3%	x
CC(C)c1c(C(=O)NCCN2CCOCC2)cnn1-c1nccc(-c2cccs2)n1	x	-13.4%	-10.0%	-22.7%
Cn1c(CCNC(=O)C2CC23CCN(C(=O)C2=CCCC2)CC3)nc2ccccc21 (stereo not drawn)	x	-0.1%	-0.9%	-4.6%
CN(C)/C=C/C(=O)c1ccc(N2CCN(c3ncc(C(F)(F)F)cc3Cl)CC2)cc1	1.9%	-19.7%	25.1µM*	x
CCc1ccc(NC(=O)CC2C(=O)N(c3cccc(C)c3)C(=O)N2Cc2cccs2)cc1 (stereo not drawn)	x	-18.4%	8.9%	-13.9%
C/C=C(\C=C\[C@@H](C)C/C=C/CC/C=C/C=C\C[C@@H](OC)/C(C)=C\C=C(C)C)CC(=O)O	7.5%	x	x	x
Cc1ccccc1N1C(=O)NC(=O)/C(=C\c2cc(Br)c(N3CCOCC3)o2)C1=O	-1.7%	1.9%	15.8µM*	-4.6%
CC(=O)N1CCN(c2ccc(Nc3nc(C)nc4c3oc3ccccc34)cc2)CC1	-20.1%	-5.5%	25.1µM*	-15.3%
COc1ccc(S(=O)(=O)N2CCCC(C(=O)Nc3cccnc3)C2)cc1Cl (stereo not drawn)	-6.4%	u	25.1µM*	u
CC(=O)Nc1ccc(NC(=O)COc2cccc3c2OC(C)(C)C3)cc1	12.4%	-22.4%	-0.3%	-11.5%
SMILES	Giardia FBPA inh	Vaccinia Venus	FMDV inh	Vaccinia mCherry
Cc1ccc(OCc2nnc(SCc3cc(=O)[nH]c4ccccc34)n2-c2ccccc2)cc1	2.1%	10µM*	0.0%	u
C=CCn1c(SCC(=O)Nc2ccc(C(=O)O)cc2)nc2sc(C)c(C)c2c1=O	x	x	-18.4%	x
Cc1cccc2sc(NC(=O)c3ccc(OCC4CCCO4)cc3)nc12 (stereo not drawn)	-5.4%	-9.3%	u	-1.9%
O=C(Nc1ccc(N2CCOCC2)cc1)c1cn2ccccc2n1	9.0%	0.7%	-77.2%	-19.8%[1.46 µM]
CCOC(=O)N1CCN(CC(=O)Nc2c(C(=O)OC)[nH]c3ccc(Cl)cc23)CC1	-3.2%	-27.4%	31.6µM*	u
CCSc1ncnc2nc[nH]c12	x	-4.9%	x	-19.9%
COc1ccc(CC(=O)Nc2cccc(-c3nnc(-c4ccc(C)cc4)o3)c2)cc1OC	0.3%	-3.3%	3.98µM*	-12.4%
CC(=O)c1cccc(CN2CCC(C(=O)Nc3cccc(-c4ccn[nH]4)c3)CC2)c1	x	-16.6%	31.6µM*	-3.9%
COC(=O)CCCCCN1C(=O)NC(c2ccccc2)C(C(=O)OCc2ccccc2)=C1C (stereo not drawn)	3.2%	-12.7%	28.2µM*	i
FC(F)(F)C1=Nc2cccc3cccc(c23)N1	x	0.7%	15.8µM*	-12.9%
COCCN1CC(O)=C(c2nc3ccccc3c(=O)[nH]2)C1=N	-5.2%	-15.7%	6.2%	x
Nc1c(Br)cc(/C=C/c2ccnc3ccccc23)cc1Br	x	-26.9%	x	7.4%
CCCCOc1ccc(Br)cc1CSC(=N)N	-11.5%	-16.2%	12.6µM*	-25.5%
O=c1c2ccccc2sc2ccc(C#CC3(O)CCCCC3)cc12	x	u	44.7µM*	-15.6%
CCn1c2ccccc2c2cc(NC(=O)COC(=O)c3ccccc3F)ccc21	4.8%	u	0.1%	10µM*
Cc1cc(C)n2cc(CSc3nnc(-c4ccccc4)c(-c4ccccc4)n3)nc2n1	x	x	28.2µM*	x
CCOC(=O)CN1C(=O)CC(C[C@@H](O)C2C[C@@H](C)C[C@H](C)C2=O)CC1=O (stereo partly drawn)	2.2%	-7.7%[60.7 µM]	-15.0%	i
O=C(/C=C/c1ccco1)Nc1ccc(Cl)c(S(=O)(=O)N2CCOCC2)c1	-4.5%	x	22.4µM*	x
C[C@H]1O[C@@H](O[C@H]2[C@@H](O)C[C@H](O[C@H]3[C@@H](O)C[C@H](O[C@H]4CC[C@@]5(C)[C@H](CC[C@@H]6[C@@H]5CC[C@]5(C)[C@@H](C7=CC(=O)OC7)CC[C@]65O)C4)O[C@@H]3C)O[C@@H]2C)C[C@H](O)[C@@H]1O	-7.3%	0.0891µM*	u	7.08µM*
CC(=O)c1sc(-c2ccc(Cl)cc2)nc1C	1.8%	-13.9%	47.8%	i
COc1c2c(cc3c1OCO3)C13C=CC(OC)CC1N(C2)CC3O (stereo not drawn)	-8.1%	-16.6%	-4.7%	-12.8%
CCOc1cc(/C=C2\C(=O)N(CCc3ccc(OC)c(OC)c3)C(C)=C2C(=O)OC)ccc1O	u	-2.8%	20µM*	i
COc1cccc(CNC(=O)c2cnn(-c3ncc4c(n3)-c3ccccc3CCC4)c2C)c1OC	x	-18.4%	43.3%	i
COC(=O)C1CCN(Cc2ccc3c(c2)CN(C(=O)C2CCCN(c4ccccn4)C2)CCO3)CC1 (stereo not drawn)	x	-3.8%	-15.4%	i
COc1ccc(NC(=O)c2oc3ccc(S(=O)(=O)N4CCCCC4)cc3c2C)cc1	x	-19.4%	17.8µM*	-18.9%
C[C@@]12CC[C@H](O)C[C@@H]1CC[C@H]1[C@@H]2C[C@@H](O)[C@]2(C)[C@@H](C3=CC(=O)OC3)CC[C@]12O	2.1%[21.7 µM]	x	x	x
Cc1nc(SCC(=O)N2CCN(c3ccccc3)CC2)c2oc3ccccc3c2n1	2.9%	-15.6%	25.1µM*	x
CN(C)CCNC(=O)c1cccc2nc3cccc(F)c3nc12	x	3.16µM*	-22.1%	u
COc1ccc(C2=Nn3c(nnc3-c3ccccc3Cl)SC2)cc1OC1CCCC1	x	x	31.6µM*	x
